These results are taken from PubChem BioAssay (NCI).

“And” between values parts separate entries of the source, which are not always exact repeats. Equal values may be shown once. Compounds without any hit were thinned out: in the full panel of roughly 83,000, 20% have a hit.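 Compound tested at a single concentration for 48 hours in 96-well plates; a percent growth value below 10 was scored as active.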 The source made the active and inactive calls.

In the assay the test system is MDA-MB-468 breast. Kind of assay: NCI-60 one-dose screen, 48 h (100 = growth as untreated, 0 = no growth, -100 = all killed). As to conditions: 10 µM unless noted.
In the case of `Nc1ccc2ccc(N)cc2c1`, the growth is 75.8% (inactive).

Turning to `COCCCNCC(=O)Nc1c(C)cccc1C`, the growth is 112% (inactive).

Consider `CCC(=C(c1ccc(OCCN(CC)CC)cc1)c1ccc(OCCN(CC)CC)cc1)c1ccc(Cl)cc1`, for which the growth is -79.1% (active).

`Nc1nc(-c2ccnc(Cl)c2)nn1-c1nc2ccccc2s1`: the growth was 107% (inactive).

Turning to `CC1(C)C(=O)/C(=C\c2ccccn2)C[C@]2(C)[C@H]3CC[C@@H]4[C@@H](C(=O)/C=C/c5ccccn5)CC[C@@]4(C)[C@]3(C)CC[C@@H]12`, the growth is -50.6% (active).

As for `COc1cc(C(=O)N2CCN(c3cc4c(cc3F)c(=O)c(C(=O)NO)cn4C3CC3)CC2)cc(OC)c1OC`, the growth was 95.8% (inactive).

As to `O=S(=O)(NCCNc1cc(-c2cn(-c3ccccc3)nc2-c2cccc(O)c2)ccn1)c1ccccc1`, the growth is 34.2% (inactive).

Take `CCN1C2CCC1/C(=C\c1ccccc1)C(=O)/C2=C/c1ccccc1`: the growth is 16.1% (inactive).

Regarding `Cc1cc(NS(=O)(=O)c2ccc(-c3cnc(C4CC4)o3)cc2)ccc1Cl`, the growth is -6.6% (active).

Turning to `C=CCN=c1sc(-c2ccc3ccccc3c2)cn1NC(=O)c1cc2ccc1CCc1ccc(cc1)CC2`, the growth is 39.1% (inactive).

On to `CN1CCC(CNc2cc(C3(C(=O)Nc4cc(C(=O)Nc5ccc(Cl)c(C(F)(F)F)c5)ccc4F)CC3)ncn2)CC1`, for which the growth was -7.58% (active).

With `Fc1c[c-]c(-c2ccccn2)c(F)c1.[CH3-].[Pt+2].c1ccc(P(C[PH+](c2ccccc2)c2ccccc2)c2ccccc2)cc1`, the growth was -38.3% (active).

Consider `C#C[C@]1(O)CC[C@H]2[C@@H]3CC=C4c5sc(Nc6cc(F)ccc6F)nc5CC[C@]4(C)[C@H]3CC[C@@]21C`, for which the growth was -45.6% (active).

On to `COc1ccc(N2CCC(=O)NC2=S)cc1`, for which the growth is 100% (inactive).

In the case of `NC(=NCCCOc1ccc(F)cc1)Nc1ccc(Cl)c(Cl)c1`, the growth is 41% (inactive).

Regarding `COc1cc(OC)cc(-c2n/c(=C\c3c(O)[nH]c4ccc(OC)cc34)cc3c2=Nc2ccccc2-3)c1`, the growth was 88.4% (inactive).

Turning to `Nc1nc(N)c(C=Nc2ccc(Br)cc2)c(Nc2ccc(Br)cc2)n1`, the growth is 109% (inactive).

In the case of `CN1CCN(Cc2ccc(NC(=O)c3cncc(C#Cc4cnc5ccc(NC6CCOCC6)nn45)c3)cc2C(F)(F)F)CC1`, the growth was -88.5% (active).

As to `CCCCOc1ccc(S(=O)(=O)N2CCN(c3nc(C)cc(N4CCOCC4)n3)CC2)cc1`, the growth was 34.8% (inactive).

As to `Cn1ccc(Nc2nccc(Oc3ccc(C(=O)Nc4cccc(F)c4)c(Cl)c3)n2)c1`, the growth is -12.3% (active).

`CCOC(=O)Cn1nnc(-c2ccc(OCc3ccccc3F)cc2)n1`: the growth is 90.4% (inactive).

Turning to `CCCCCCNC(=O)Nc1ccc2cc3ccc(NC(=O)NCCCCCC)cc3nc2c1`, the growth was 18.6% (inactive).

In the case of `c1c(-c2cc(C3CC3)[nH]n2)n[nH]c1C1CC1`, the growth is 95.4% (inactive).

In the case of `Oc1c(Cl)cc(Cl)c2ccc(Cn3cc(-c4ccc(C(F)(F)F)cc4)nn3)nc12`, the growth was 39.6% (inactive).

Regarding `CCOc1ccc(NC2=C(Cl)C(=O)c3nc(C)ccc3C2=O)cc1`, the growth is -95.2% (active).

As to `CCn1c(Cc2ccccc2Nc2c(Cl)cccc2Cl)nnc1SCC(=O)Nc1ccccc1C(F)(F)F`, the growth is 69.9% (inactive).

Take `COc1cccc(NC(=O)c2sc3nc4c(cc3c2N)CCCC4)c1`: the growth is 9.67% (active).

Turning to `O=C1NN(c2ccccc2)C(c2ccc(Cl)cc2)N2CCC[C@H]12` (stereo not given in full), the growth was 98.7% (inactive).

`O=[N+]([O-])c1ccc(-c2nnc(SCc3ccc(O)c4ncccc34)o2)cc1`: the growth is 16.2% (inactive).

With `c1ccc2nc(-c3ccc4ccccc4n3)ccc2c1`, the growth was 78.9% (inactive).

Turning to `NS(=O)(=O)c1ccc(CCn2c(SCC(=O)c3ccc(Cl)cc3)nc3ccccc3c2=O)cc1`, the growth is 105% (inactive).

Take `Cc1ccc(NCSc2ccc(Cl)cc2)cc1`: the growth was -0.979% (active) and 43.6% (inactive).

For the compound `O=C(/C=C/c1cn(-c2ccccc2)nc1-c1cccc(Nc2ccnc3cc(Cl)ccc23)c1)c1ccc2c(c1)OCO2`, the growth is 68.2% (inactive).

`COc1ccc(Cl)cc1NC(=O)C(Br)C(Br)C(=O)O` (stereo not given): the growth is -79% (active).

`CS(=O)(=O)c1ccc(C(=O)N2N=C(c3ccccc3)CC2c2ccc3c(c2)OCO3)cc1` (stereo not given): the growth is 90.1% (inactive).

Regarding `C=C1C(=O)O[C@H]2[C@H]1CC/C(COC(=O)/C=C\C(=O)NCc1ccc(Cn3c(=O)sn(-c4ccc(C#N)cc4)c3=O)cc1)=C\CC[C@@]1(C)O[C@@H]21`, the growth was -87.6% (active).

`COC(=O)CC[C@@H](C)[C@H]1CC[C@H]2[C@@H]3CC[C@@H]4C[C@H](O)CC[C@]4(C)[C@H]3C[C@H](O)[C@]12C`: the growth is 103% (inactive).

For the compound `Cc1nc(N)sc1-c1csc(Nc2ccc(C(F)(F)F)cc2)n1`, the growth was -28.9% (active).

Turning to `Clc1ccc(-c2nnc(-c3ccco3)o2)cc1`, the growth was 100% (inactive).

As for `CC(C)c1nc(N(C)S(C)(=O)=O)nc(-c2ccc(F)cc2)c1/C=C/[C@@H](O)C[C@@H](O)CC(=O)O`, the growth is 99.4% (inactive).
